The whole screen tested about 53,000 sequences, of which about 3,700 (7%) were called active. Only a selection was taken, and actives are over-represented in it overall. A number with no mark means an inactive call.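 How the source made its calls: active means gene knockdowns whose robust z-score for IL-1 alpha signal is at least 2 or at most -2, so actives lie on both sides; inactive means the rest.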
Test: Components of the Cytosolic LPS Sensing Pathway: Gene Identification via Genome-wide siRNA Screen;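 further: robust z of the log signal after scaling to non-targeting control siRNA wells of the plate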
Details: RAW264.7 macrophages, IL-1a HTRF, actives lie on both sides, screened at 100 nM (by protocol), cells primed 5 h with Pam3CSK4 first
Outline: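 RAW264.7 mouse macrophages reverse-transfected with single siRNAs (100 nM final) for 48h, primed with Pam3CSK4 for 5 hours, then transfected with LipidA for 24 hour. Supernatant IL-1a read by HTRF; values normalized to negative-control median, log-transformed robust z-scores.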

Row | Sequence | z-score
1 | CCUGGUAAUCACAAUUUCGTT against Tor1b | -0.655
2 | CCCGCUAUUACGUUUUUCUTT against Mtarc2 | -0.498
3 | CGAUCCCUGUCUGUUGGAUTT against Spint4 | 0.944
4 | GAUCUUAUAUGUUGGUGGUTT against Vmn1r29 | -0.31
5 | GGACUGGUGGACAUAUGAATT against Os9 | 2.81 (active)
6 | GGGCCAGAGUCAGAAAAGGTT against Ebp | 1.98
7 | GGAAUCCUGGAUUGAGGAATT against Rhod | 0.394
8 | GGGCACAAUUCAAAACUUATT against Pgm2 | 1.42
9 | GGAGAAGGCAACUUCUGUUTT against Zfp641 | 0.19
10 | CCCUGUAAGGUUGAUUGUGTT against Oog3 | 0.535
11 | GGUGAACCUCAACAGACUCTT against Gtf3c4 | -1.7
12 | GAUUUAGCUUGGUGAACCGTT against Thoc6 | 0.754
13 | GGCACUCAAUGUCUUCUAUTT against Nbeal1 | 0.516
14 | GGAGGCAGAUGCUGGAAUCTT against Defb3 | 4.19 (active)
15 | GGGCAUCAAGUGUAAAAAATT against Med7 | -0.384
16 | GCCUUGUUGUGUUGGCUUATT against Olfr1111 | 0.549
17 | GAGUACCAGCUGUUGUUCATT against Olfr392 | 4.22 (active)
18 | CCCUUUCCUAUUUGUUAUGTT against Serpinb3d | 0.754
19 | CGUGUCAGAACUCGAUCUUTT against Tbcel | -0.549
20 | GCACCAAACCAAUAUUAGUTT against Epb41l3 | 1.13
21 | CCAGUCACUAUUUGAGUGUTT against Erg | 1.9
22 | GCAGAGGCUCUCCUUAUAGTT against Ccser2 | 0.747
23 | GGAAGUGUAUUCAAGAAGUTT against Tapt1 | 3.02 (active)
24 | CCAAAUGCUUAUCUCUACATT against Dock6 | 0.00388
25 | CCAUGUCUUGAACUUGGAUTT against Tsks | 0.793
26 | GGAAGUAGGAUGAUGUUGGTT against Hmga1 | -2.08 (active)
27 | GGGCAAGAGAGUAGAACUGTT against Ambra1 | 0.383
28 | CCAAAACGGAAUCCUAAUATT against Nyap2 | -1.34
29 | GGAAAGCUAAGGCUGUACUTT against Dnal1 | -0.103

Source: PubChem BioAssay AID1508600 (Functional Genomics Laboratory (NCATS/FGL), 2020)
